Assay [1] is described as follows: CCTE_Shafer_MEA_dev_correlation_coefficient_mean: CCTE's Neural Network Formation Assay for Mean Correlation Coefficient, Shafer Lab (AID 2284093).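 As to AC50: well mean pairwise spike train correlation integrated as AUC over recording days 5 to 12; potency fitted for loss of correlation relative to DMSO vehicle wells.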 An outline of the steps: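 Read-out: well-mean correlation coefficient of spike trains between electrode pairs, collapsed over four recording days as trapezoidal area-under-the-curve. Developing rat cortical neuron networks grown on MEAs received test chemical continuously from plating.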

Assay [2] is described as follows: UKN2_HCS_IMR90_neural_migration: University of Konstanz (UKN) Leist Lab Neural Crest Cell Migration Assay in human induced IMR90 Pluripotent Stem Cells (UKN2) (AID 2284204). To be noted: actives raise or lower the signal. Put shortly:
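iPSC-derived IMR90 neural crest cells on PLO/laminin/fibronectin were seeded around silicone stoppers; after stopper removal, migration in N2-S medium with EGF and FGF ran 24 h before 24 h chemical exposure. Calcein-AM/Hoechst high-content imaging; bidirectional fit versus DMSO.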

The nature of assay [3]: IUF_NPC1b_proliferation_BrdU_72hr: Leibniz Research Institute for Environmental Medicine (IUF) 72-hour Neural Progenitor Cell Bromodeoxyuridine (BrdU) Proliferation Assay (NPC1b) (AID 2284207). Put shortly: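 hNPC spheres (primary, GW 16-19 fetal cortex), single sphere/well, EGF+FGF medium; 72 h compound, no renewal; BrdU pulse last 16 h; luminescent ELISA; activity vs DMSO baseline; growth-factor withdrawal as positive control.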

The nature of assay [4]: IUF_NPC1a_proliferation_area_72hr: Leibniz Research Institute for Environmental Medicine (IUF) 72-hour Neural Progenitor Cell Proliferation Area Assay (NPC1a) (AID 2284208). Put shortly:
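Proliferation is scored as sphere area gain in primary human fetal neural progenitors treated for 72 h in EGF/FGF-containing medium. Viability, LDH and BrdU readouts come from the same wells.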

Assay [5] is described as follows: IUF_NPC1_viability_72hr: Viability Assessment at 72 hours in the Leibniz Research Institute for Environmental Medicine (IUF) Neural Progenitor Cell Proliferation Assay (NPC1) (AID 2284209). An outline of the steps:
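Single spheres (0.25-0.35 mm) of human fetal cortex-derived neural progenitor cells were grown in proliferation medium with EGF and FGF at 37C and 5% CO2. They were exposed for 72 h without renewal, and viability was read by alamar blue resorufin fluorescence.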

Assay [6] is described as follows: CCTE_Mundy_HCI_Cortical_Synap_Neur_Matur_NeuriteSpotCountPerNeuriteLength: CCTE's Synaptogenesis and Neurite Maturation Assay in rat cortical cells for Neurite Spot Count per Neurite Length, Mundy Lab (AID 2284210). Put shortly: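 Rat primary cortical cultures, glia arrested with AraC at DIV 5, were dosed with media change at DIV 7 and fixed at DIV 12. Synaptophysin puncta per MAP2-labelled neurite length were quantified by high-content imaging versus DMSO.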

Assay [7] can be described thus: CCTE_Mundy_HCI_Cortical_Synap_Neur_Matur_BPCount: CCTE's Synaptogenesis and Neurite Maturation Assay in rat cortical cells for Branch Point Count, Mundy Lab (AID 2284211). An outline of the steps: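 Rat primary cortical cultures, AraC added DIV 5; chemicals dosed DIV 7 through DIV 12. Fixed cells stained for MAP2, synaptophysin and Hoechst; neurite branch points counted by automated high-content imaging, fitted relative to DMSO.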

The nature of assay [8]: CCTE_Mundy_HCI_Cortical_NOG_NeuriteCount: CCTE's Neurite Outgrowth Assay in rat cortical cells for Neurite Count, Mundy Lab (AID 2284212).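 Also: cells fixed about two days after chemical exposure began.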 Put shortly: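 Neurite number per cell from high-content imaging of betaIII-tubulin immunostaining, with Hoechst nuclear counterstain.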
Assay [9] can be described thus: CCTE_Mundy_HCI_Cortical_NOG_NeuriteLength: CCTE's Neurite Outgrowth Assay in rat cortical cells for Neurite Length, Mundy Lab (AID 2284213).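 As to AC50: neurites imaged about 48 to 50 h after chemical exposure began.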 An outline of the steps:
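Neurite length was read by high-content imaging of βIII-tubulin-labelled neurites in rat primary cortical cultures. Activity was fitted relative to DMSO.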

Assay [10] in a line: CCTE_Mundy_HCI_Cortical_Synap_Neur_Matur_NeuriteLength: CCTE's Synaptogenesis and Neurite Maturation Assay in rat cortical cells for Neurite Length, Mundy Lab (AID 2284214). Put shortly: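 Rat primary cortical cultures, AraC added DIV 5, dosed DIV 7 through DIV 12 […]. Fixed, MAP2/synaptophysin immunostained with Hoechst; neurite length by high-content imaging, fitted in positive direction versus DMSO.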

Assay [11] is described as follows: CCTE_Mundy_HCI_Cortical_Synap_Neur_Matur_NeuriteSpotCountPerNeuron: CCTE's Synaptogenesis and Neurite Maturation Assay in rat cortical cells for Neurite Spot Count per Neuron Count, Mundy Lab (AID 2284215). An outline of the steps: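 Synapse density is scored as synaptophysin spots along neurites per neuron in fixed rat cortical neurons, measured at DIV 12 after chemical dosing at DIV 7. DMSO is the negative control and activity baseline.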

Assay [12] in a line: CCTE_Mundy_HCI_Cortical_Synap_Neur_Matur_SynapseCount: CCTE's Synaptogenesis and Neurite Maturation Assay in rat cortical cells for Synapse Count, Mundy Lab (AID 2284218). Put shortly:
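Rat primary cortical cultures, AraC at DIV 5, chemical dosing DIV 7 to DIV 12 (288.33 h). Fixed cells stained for MAP2, synaptophysin and Hoechst; synapses per neuron counted by high-content imaging, loss of signal versus DMSO.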

Assay [13] in a line: UKN4_HCS_LUHMES_neurite_outgrowth: University of Konstanz (UKN) Leist Lab Neurite Outgrowth Assay in human LUHMES cells (UKN4) (AID 2284206). The following applies: actives raise or lower the signal. An outline of the steps: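 Human LUHMES neuronal precursors, differentiated 2 days then replated without cAMP and GDNF, exposed to compounds for 24 h. Neurite area imaged by high-content microscopy after calcein-AM live staining; Hoechst H-33342 for viability; bidirectional fit versus DMSO.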

Assay [14] is described as follows: CCTE_Mundy_HCI_hN2_NOG_NeuriteCount: CCTE's Neurite Outgrowth Assay in human hN2 cells for Neurite Count, Mundy Lab (AID 2284219; active = hit-call score of the fitted dose curve at least 0.9, where 1 is the maximum). An outline of the steps:
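In this morphology assay, hNP1-derived neurons received test chemical 2 h post-plating and were fixed two days later in warm paraformaldehyde/sucrose containing Hoechst 33342. Neurites, labelled by rabbit anti-βIII-tubulin (1:800) and Alexa Fluor-488 (1:500), were counted automatically.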

Assay [15] can be described thus: CCTE_Mundy_HCI_hN2_NOG_NeuriteLength: CCTE's Neurite Outgrowth Assay in human hN2 cells for Neurite Length, Mundy Lab (AID 2284220; active = hit-call score of the fitted dose curve at least 0.9, where 1 is the maximum). Put shortly:
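Using βIII-tubulin immunofluorescence and Hoechst nuclear counterstain, this component quantifies neurite length in hNP1-derived neurons.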

Assay [16] is described as follows: CCTE_Mundy_HCI_hN2_NOG_NeuronCount: CCTE's Neurite Outgrowth Assay in human hN2 cells for Neuron Count, Mundy Lab (AID 2284221; active = hit-call score of the fitted dose curve at least 0.9, where 1 is the maximum). An outline of the steps:
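Read-out is the number of betaIII-tubulin-positive neurons imaged by automated high-content analysis, with DMSO as negative control.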

The nature of assay [17]: CCTE_Mundy_HCI_hNP1_Pro_ResponderAvgInten: CCTE's Proliferation Assay in human neuroprogenitor cells, Mundy Lab (AID 2284224; active = hit-call score of the fitted dose curve at least 0.9, where 1 is the maximum;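 also: human neural progenitor cells hNP1 derived from WA09 embryonic stem cells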). Put shortly: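 Human neuroprogenitors (hNP1, WA09 lineage) receive test chemical after 40 to 44 hours of attachment. A four-hour BrdU pulse begins twenty hours later, followed by fixation and high content imaging; signal is referenced to DMSO controls.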

Assay [18] in a line: TAMU_PeakParms_SingleDonor1434_Chronotropy: Texas A&M University (TAMU) 1.5-hr Human Induced Pluripotent Stem Cell (iPSC)-derived Cardiomyocytes Calcium (Ca+2) Flux Assay for Cardiotoxicity: Chronotropy (changes in peak frequency) (AID 2284217). The following applies: actives raise or lower the signal. Put shortly:
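Beat frequency of single-donor iPSC cardiomyocytes was recorded through a calcium-sensitive dye 1.5 hours after exposure to four concentrations up to 100 uM. An EC05 point of departure was derived.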

A word on the AC50: it is the midpoint of the concentration-response curve, whichever way the signal moves.

Values joined by “and” are separate entries in the source; they are usually repeats but may differ in a detail not shown here. Equal entries are not always repeated. Inconclusive results are not listed. Some compounds were tested as several samples or in several runs, with calls that do not always agree. Active and inactive are the calls of the source. The calls were made as follows, unless noted: active = hit-call score of the fitted dose curve at least 0.9, where 1 is the maximum; inactive = score below 0.9.

For the compound `CC(C)(C)C(=O)C(Oc1ccc(Cl)cc1)n1cncn1` (configuration not stated), the AC50 in assay [1] was 41.6 µM (active); in [3] it was 0.513 µM (active); in assay [7] it was 9.82 µM (active); in assay [10] it was 7.05 µM (active); in assay [11], 7.48 µM (active); in assay [12], 6.09 µM (active). Besides, the result in assay [2], in assay [4], in assay [5], in assay [6], in [8] and in assay [9] was inactive.

On to `CCCN(CC)CC1COC2(CCC(C(C)(C)C)CC2)O1` (configuration not stated), for which, in assay [1], the AC50 was 0.281 µM (active).

Regarding `CC1(C)C(C(=O)OC(C#N)c2cccc(Oc3ccccc3)c2)C1(C)C` (configuration not stated), in assay [1], the AC50 was 4.17 µM (active).

In the case of `CN/C(=N\[N+](=O)[O-])NCc1cnc(Cl)s1`, the compound was called inactive in assay [1], in assay [3], in assay [4], in assay [5], in [6] and in assay [7]. Further, the compound was called inactive in assay [8], in assay [9], in assay [10], in [11] and in assay [12].

For the compound `CCOP(=O)(OCC)Oc1nc(Cl)c(Cl)cc1Cl`, the AC50 in assay [1] was 5.46 µM (active) and 7.1 µM (active); in [4] it was 8.27 µM (active); in [10], 16.2 µM (active); in assay [11] it was 9.92 µM (active); in [14] it was 50 µM (active); in [15], 38.4 µM (active). Further, the results for the AC50 in assay [16] and in [17] were 50 µM (active) and 73.7 µM (active), respectively. For the same compound, the result in [1], in [2], in assay [13], in assay [3], in [5] and in assay [6] was inactive. Further, the compound was called inactive in assay [7], in assay [8], in [9], in [10], in assay [11] and in [12]. In [17], the call was inactive.

For the compound `N#CN=C1SCCN1Cc1ccc(Cl)nc1`, the call in assay [1], in assay [3], in assay [4], in [5], in assay [6] and in [7] was inactive. For the same compound, the result in assay [8], in assay [9], in assay [10], in assay [11], in assay [12] and in assay [17] was inactive.

On to `CS(=O)(=O)c1ccc(C(=O)C2C(=O)CCCC2=O)c([N+](=O)[O-])c1`, for which the outcome in assay [1], in assay [2], in assay [3], in [4], in assay [5] and in assay [6] was inactive. The call in assay [7], in assay [8], in assay [9], in [10], in [11] and in assay [12] was inactive.

For the compound `COC(=O)N(C(=O)N1CO[C@@]2(C(=O)OC)Cc3cc(Cl)ccc3C2=N1)c1ccc(OC(F)(F)F)cc1`, the values for the AC50 in assay [1] and in assay [3] were 15 µM (active) and 0.483 µM (active), respectively. Further, the call in assay [2], in assay [4], in assay [5], in assay [6], in [7] and in assay [8] was inactive. In addition, the compound was called inactive in assay [9], in [10], in [11], in assay [12] and in [17].

As for `C=C(C)CN(CC)c1c([N+](=O)[O-])cc(C(F)(F)F)cc1[N+](=O)[O-]`, the AC50 in [1] was 14 µM (active); in assay [3], 92.8 µM (active); in assay [6], 6.36 µM (active); in assay [7], 6.23 µM (active); in assay [8], 65.1 µM (active); in assay [9] it was 32.4 µM (active). The AC50 in assay [10] is 5.64 µM (active); in assay [11], 6.14 µM (active); in assay [12], 4.72 µM (active); in assay [17] it was 19 µM (active). Moreover, the result in assay [2], in assay [4] and in assay [5] was inactive.

As for `CNC(=O)Oc1cccc2ccccc12`, the AC50 in [1] is 12.8 µM (active). The outcome in assay [1], in assay [3], in assay [4], in [5], in assay [6] and in assay [7] was inactive. The compound was called inactive in [8], in assay [9], in assay [11], in [18] and in assay [12].

As for `O=C(Nc1ccccc1-c1ccc(Cl)cc1)c1cccnc1Cl`, the AC50 in [1] was 9.92 µM (active). Further, the call in assay [1], in [2], in assay [3], in [4], in [5] and in assay [6] was inactive. Further, the compound was called inactive in assay [7], in assay [8], in assay [9], in [10], in assay [11] and in [12]. Besides, in [17], the result was inactive.
